The text below walks through data of PubChem BioAssay (NCI).

Where “and” joins values, the source holds several entries; their conditions need not be identical. Equal values may be shown once. The panel holds about 83,000 compounds, 20% with a hit somewhere; the sample as a whole holds those more often.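 96-well plates, one dose, 48 hours. Percent growth reported; active if below 10.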 Calls of active or inactive are those of the source.

Test in all cases: NCI-60 one-dose screen, 48 h (100 = growth as untreated, 0 = no growth, -100 = all killed)
Details in all cases: 10 µM unless noted

Assay [1] concerns SR leukemia.
The subject of assay [2] is RPMI-8226 leukemia.
For assay [3], the system named is OVCAR-8 ovarian.
The test system of assay [4] is OVCAR-5 ovarian.
In assay [5] the test system is OVCAR-4 ovarian.
In assay [6] the test system is SK-OV-3 ovarian.
Assay [7] deals with IGROV1 ovarian.
For assay [8], the system named is OVCAR-3 ovarian.
The test system of assay [9] is HS 578T breast.
Assay [10] deals with NCI/ADR-RES ovarian.
Assay [11] relates to T-47D breast.
Assay [12] relates to BT-549 breast.
Assay [13] has as its system MDA-MB-435 melanoma.
Assay [14] has as its system SW-620 colon.
Assay [15] has as its system MCF7 breast.
The test system of assay [16] is HCT-116 colon.
The subject of assay [17] is HCC-2998 colon.
Assay [18] concerns KM12 colon.

Take `Clc1nccc2c(-c3csc(-c4c[nH]c5ccc(Br)cc45)n3)c[nH]c12`: the growth was 6.34% (active) in assay [1]; 44.9% (inactive) in assay [2]; 33.4% (inactive) in [3]; 60.1% (inactive) in [4]; 48.2% (inactive) in [5]; 27% (inactive) in assay [6]. The growth was 44.3% (inactive) in assay [7]; 62.5% (inactive) in assay [8]; 30.7% (inactive) in assay [9]; 31.3% (inactive) in assay [10]; 17.7% (inactive) in assay [11]; 53.2% (inactive) in assay [12]. Further, the growth was 36.9% (inactive) in assay [13]; -31.1% (active) in [14]; 23.7% (inactive) in assay [15]; 22.8% (inactive) in assay [16]; 27.8% (inactive) in [17]; 17.1% (inactive) in assay [18].
Regarding `Nc1ccccc1SC(CC(=O)c1ccccc1)c1ccc([N+](=O)[O-])cc1` (stereo unspecified), the growth in assay [1] was 13.4% (inactive) and 2.29% (active); in assay [2], -1.33% (active) and -0.234% (active); in [3], 95.5% (inactive) and 95.8% (inactive); in [4] it was 118% (inactive) and 114% (inactive); in assay [5], 93.8% (inactive) and 87.8% (inactive); in assay [6], 108% (inactive) and 95% (inactive). Also, the growth in assay [7] is 117% (inactive) and 76.1% (inactive); in [8], 105% (inactive) and 63.8% (inactive); in assay [9], 103% (inactive) and 105% (inactive); in [10], 98.2% (inactive) and 91.9% (inactive); in assay [11] it was 93.5% (inactive) and 78.4% (inactive); in [12], 83.6% (inactive) and 86.4% (inactive). Besides, the growth in assay [13] is 101% (inactive) and 87.2% (inactive); in assay [14], 51.9% (inactive) and 45.8% (inactive); in assay [15] it was 33% (inactive) and 21.6% (inactive); in [16], -87.1% (active) and -80.5% (active); in [17], 101% (inactive); in [18], 79.1% (inactive) and 31.5% (inactive).
Regarding `O=c1c(/C=C/c2ccco2)nnc2sc(Nc3ccc(Cl)cc3)nn12`, the growth is 96% (inactive) in [1]; 101% (inactive) in [2]; 101% (inactive) in assay [3]; 97.1% (inactive) in assay [4]; 90.7% (inactive) in assay [5]; 86.4% (inactive) in [6]. The growth in assay [7] is 68.8% (inactive); in [8], 106% (inactive); in assay [9], 91% (inactive); in assay [10], 102% (inactive); in assay [11], 88.2% (inactive); in [12], 99.9% (inactive). For the same molecule, the growth in assay [13] was 100% (inactive); in assay [14] it was 103% (inactive); in assay [15] it was 82.5% (inactive); in assay [16], 99% (inactive); in assay [17] it was 96.3% (inactive); in assay [18], 103% (inactive).
For `Cc1oc2c(Cc3ccc(NC(=O)c4ccc(Cl)cc4)cc3)ncnc2c1C(=O)NO`, the growth is 71.2% (inactive) in assay [1]; 92.4% (inactive) in assay [2]; 98.5% (inactive) in [3]; 103% (inactive) in assay [4]; 109% (inactive) in assay [5]; 94.1% (inactive) in [6]. Besides, the growth was 103% (inactive) in assay [7]; 95.8% (inactive) in assay [8]; 113% (inactive) in assay [9]; 98.2% (inactive) in [10]; 96.8% (inactive) in [11]; 103% (inactive) in assay [12]. Also, the growth is 92.5% (inactive) in assay [13]; 105% (inactive) in assay [14]; 91.1% (inactive) in [15]; 98% (inactive) in [16]; 97.9% (inactive) in assay [17]; 95.9% (inactive) in [18].
Take `O=C1N=c2ccccc2=C1c1sc(=S)n(C2CC(=O)N(c3ccc(Cl)cc3)C2=O)c1O` (stereo unspecified): the growth in assay [1] is 36.5% (inactive); in [2] it was 103% (inactive); in [3] it was 98.6% (inactive); in assay [4], 105% (inactive); in [5], 103% (inactive); in assay [6] it was 103% (inactive). In addition, the growth is 101% (inactive) in assay [7]; 109% (inactive) in [8]; 98.1% (inactive) in [9]; 102% (inactive) in [10]; 97.9% (inactive) in assay [11]; 105% (inactive) in [12]. Moreover, the growth was 102% (inactive) in [13]; 99.8% (inactive) in assay [14]; 91.1% (inactive) in assay [15]; 96.7% (inactive) in [16]; 105% (inactive) in assay [17]; 100% (inactive) in assay [18].
Consider `Clc1ccc(/C=N\N2CCCCCC2)cc1`, for which the growth in assay [1] was 93.8% (inactive) and 79.5% (inactive); in assay [2], 107% (inactive); in [3], 116% (inactive) and 98.7% (inactive); in assay [4], 87.8% (inactive) and 95% (inactive); in assay [5], 91.9% (inactive); in [6], 110% (inactive) and 109% (inactive). The growth was 103% (inactive) in assay [7]; 101% (inactive) and 116% (inactive) in assay [8]; 109% (inactive) and 139% (inactive) in [9]; 104% (inactive) in [10]; 108% (inactive) and 97.4% (inactive) in assay [11]; 105% (inactive) and 90.4% (inactive) in [12]. Further, the growth in assay [13] is 86.8% (inactive) and 96.3% (inactive); in [14], 101% (inactive) and 110% (inactive); in [15], 98.8% (inactive) and 96.2% (inactive); in [16] it was 103% (inactive) and 104% (inactive); in [17] it was 97.4% (inactive); in [18] it was 107% (inactive).
`Cc1nc2cccc(NCCCCC(=O)NO)c2c(=O)n1-c1ccccc1`: the growth in assay [1] was 29.4% (inactive); in assay [2] it was 36.1% (inactive); in [3], 39.5% (inactive); in assay [4], 31.1% (inactive); in assay [5], 68.7% (inactive); in assay [6], 50.8% (inactive). Moreover, the growth in assay [7] is 58.2% (inactive); in assay [8] it was 68.1% (inactive); in [9], 55.2% (inactive); in assay [10] it was 75.3% (inactive); in assay [11], 54.5% (inactive); in assay [12], 86.8% (inactive). Further, the growth in assay [13] was 53.8% (inactive); in assay [14] it was 47.5% (inactive); in assay [15] it was 57.9% (inactive); in assay [16] it was 27.3% (inactive); in assay [17] it was 82% (inactive); in [18] it was 73.8% (inactive).
